According to ChEMBL document CHEMBL1201862, “PubChem BioAssay data set” (2004):
In all, about 58,000 sequences went through this assay and about 3,600 (6.2%) were called active. No stated cut-off is given here; in the data, active = GI50 up to about 1.1 µM and inactive = higher. Only a selection was taken, and actives are over-represented in it overall. Entries with a potency or affinity are not part of this list.

system: NCI-H23

Substance | GI50
mu-(1,7-nanodiamine-N,N')bis-(cis-aminedichloroplatimum (II)), CHEMBL2146215 | 4.37 µM
[Bis(aminomethyl)pentamethylenesilane]tetrachloropaltinum(IV), CHEMBL2146204 | 1.51 µM
CISPLATIN, CHEMBL11359 | 0.783 µM
[Bis(aminomethyl)pentamethylenesilane]dichloropaltinum(II), CHEMBL2146202 | 4.59 µM
[Bis(aminomethyl)dimethylsilane]tetrachloroplatinum(IV), CHEMBL2146190 | 3.98 µM
[Bis(aminomethyl)tetramethylenesilane]dichloropaltinum(II), CHEMBL2146205 | 13.5 µM
[Bis(aminomethyl)tetramethylenesilane]tetrachloropaltinum(IV), CHEMBL2146189 | 3.33 µM
[Bis(aminomethyl)diethylsilane]tetrachloroplatinum(IV), CHEMBL2146203 | 2.79 µM
